# Measurements as given in PubChem BioAssay (NCI).
# About 83,000 compounds went through this panel and 20% of them were active in at least one assay; those are over-represented in the sample as a whole.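 Compound tested at a single concentration for 48 hours in 96-well plates; a percent growth value below 10 was scored as active.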 A number with no mark means an inactive call. Active and inactive are the calls of the source.
# What was measured:
# Assay in all cases: NCI-60 one-dose screen, 48 h (100 = growth as untreated, 0 = no growth, -100 = all killed)
# Conditions in all cases: 10 µM unless noted
# [1] = tested on: NCI-H23 lung
# [2] = tested on: NCI-H226 lung
# [3] = tested on: NCI-H322M lung
# [4] = tested on: HOP-62 NSCLC
# [5] = tested on: NCI-H460 lung
# [6] = tested on: HOP-92 NSCLC
# [7] = tested on: NCI-H522 lung
# [8] = tested on: A549/ATCC NSCLC
# [9] = tested on: 786-0 renal
# [10] = tested on: COLO 205 colon
# [11] = tested on: DU-145 prostate
# [12] = tested on: K-562 leukemia
# [13] = tested on: MALME-3M melanoma
# [14] = tested on: MDA-MB-231 breast
# [15] = tested on: RXF 393 renal
# [16] = tested on: SF-268 CNS
# [17] = tested on: SF-295 CNS
# [18] = tested on: SF-539 CNS
# [19] = tested on: UACC-257 melanoma
# [20] = tested on: M14 melanoma
SMILES,growth [1],growth [2],growth [3],growth [4],growth [5],growth [6],growth [7],growth [8],growth [9],growth [10],growth [11],growth [12],growth [13],growth [14],growth [15],growth [16],growth [17],growth [18],growth [19],growth [20]
C=C1C(=O)O[C@H]2[C@H]1CC/C(COC(=O)/C=C/c1c[nH]c3ccccc13)=C\CC[C@@]1(C)O[C@@H]21,-53% (active),-71.4% (active),-48.2% (active),-73.5% (active),-70.8% (active),-91.4% (active),-63.1% (active),-78.7% (active),-90.4% (active),-68.8% (active),-73.5% (active),-3.41% (active),-83.5% (active),-78.4% (active),-94.3% (active),-72.8% (active),21.8%,-95.5% (active),-90.4% (active),
CC(c1ccccc1)n1ccnc1CO (stereo not drawn),96.5%,100%,101%,105%,104%,66.5%,98.8%,109%,105%,106%,113%,105%,85.5%,104%,101%,107%,96.1%,106%,106%,109%
COc1ccc(-n2cc(-c3cc(OC)c(OC)c(OC)c3)n(C(C)=O)c2=O)cc1,95%,94.6%,78.8%,126%,109%,85.7%,77.4%,99.8%,64.5%,91.5%,109%,92.9%,79.4%,86.4%,111%,94.7%,82.1%,90.2%,90.3%,
Cc1ccc(C(=O)Nc2ccccc2C(=O)N/N=C(\c2ccccc2)c2ccccn2)cc1,32.6%,30.3%,33.4%,14.5%,5.43% (active),52.7%,24.1%,17.2%,-17.1% (active),14.1%,22.7%,19.9%,37.9%,34.4%,40.4%,20.2%,23%,8.97% (active),8.34% (active),-38.9% (active)
CC(=O)c1cc2c(N)c(C(=O)Nc3cncc4ccccc34)sc2nc1C,101%,105%,113%,93.5%,110%,98.6%,92.1%,106%,98.4%,121%,115%,81.7%,112%,86.2%,100%,105%,97.2%,98.3%,104%,94%
CCNNC(=O)[C@@H]1[C@H](c2cc(OC)c(OC)c(OC)c2)c2cc3c(cc2[C@H](O)[C@H]1CO)OCO3,24%,-21.5% (active),43.7%,36.3%,1.59% (active),9.16% (active),-18.7% (active),9.99% (active),0.908% (active),-63.6% (active),-24% (active),13.7%,56.3%,39.6%,15.3%,31.1%,9.93% (active),-10.9% (active),53%,-19.5% (active)
Cc1ccc(C2C3CC4CCCCC4N3[C@@]3(C(=O)Nc4cc(Cl)ccc43)C2C(=O)c2nc3ccccc3[nH]2)cc1 (stereo partly drawn),57.8%,62.7%,63.3%,66.5%,15.9%,44.1%,54%,31.1%,35.2%,30.6%,64.3%,26.2%,33.9%,30.6%,15.5%,38.3%,27.9%,50.3%,35.1%,27.9%
COc1ccc2c(Nc3ccc(NS(C)(=O)=O)cc3)c3ccccc3nc2c1,-18.6% (active),-27.1% (active),9.34% (active),-0.998% (active),-21.8% (active),-16.6% (active),-58.6% (active),-71.2% (active),18.4%,-74.1% (active),8.86% (active),6.83% (active),-50.7% (active),3.5% (active),-73.9% (active),-2.84% (active),-27.9% (active),-0.512% (active),-78% (active),-53.6% (active)
N#C/C(=C\c1ccc(Br)cc1)n1nnc2cccc(F)c21,23.8%,41.9%,32.3%,40%,-47% (active),-23.7% (active),18.4%,20.9%,11.2%,-12.5% (active),0.426% (active),12.7%,37.7%,-1.07% (active),-23.6% (active),24.4%,55.4%,1.06% (active),37.3%,10.9%
CN(C)CCCn1c2c(c3ccc(-c4ccn[nH]4)cc3c1=O)C(=O)c1ccccc1-2,21.6%,6.87% (active),81.9%,5.59% (active),1.55% (active),34.1%,25.9%,0.619% (active),2.46% (active),43%,4.84% (active),24.5%,39.7%,71.1%,68.3%,44.6%,1.34% (active),46.4%,70.3%,48%
COc1cc(C2NC(c3cc(OC)c(OC)c(OC)c3)C(C#N)(C#N)C2(C#N)C#N)cc(OC)c1OC (stereo not drawn),101%,91.5%,100%,94.8%,104%,96.5%,95.6%,103%,97%,101%,102%,109%,96%,97.3%,114%,105%,99.8%,95.8%,106%,92.9%
COc1cc2nc(-c3ccc(C(F)(F)F)cc3)cc(OCCCN3CCC(O)CC3)c2cc1OC,57.9%,-9.29% (active),61.1%,45.3%,16.5%,19.9%,10.5%,27.7%,42.7%,26.5%,28.3%,6.21% (active),43.9%,11.2%,42.1%,49.9%,-43.5% (active),45.5%,-8.17% (active),-55.9% (active)
COc1ccc(/C=C/C(=O)c2ccc(OC)c(OC)c2)cc1O,73.1%,86.3%,78.6%,39.7%,44.2%,29.1%,51.9%,26.4%,98.2%,104%,21%,14.7%,90.9%,73%,72.1%,80.7%,104%,79.8%,96.6%,97.7%
COc1cc2nc(-c3ccc(C(F)(F)F)cc3)cc(OCCN3CCCC3)c2cc1OC,80.9%,82.7%,88.9%,83.6%,68.1%,60.7%,95.7%,93.5%,76.4%,77.9%,84.1%,47.4%,85.8%,74.6%,65.4%,81%,83%,81.1%,68.9%,4.5% (active)
